{"source": "PubChem BioAssay (NCI)", "note": "This is part of a sample that, as a whole, favours compounds with a hit. Of some 79,000 tested, about 15% had one in any assay. Unmarked numbers belong to inactive results. Activity calls are given as the source filed them. Cut-off read from the data, not from the text of the source: active = growth inhibition above about 70%; inactive = the rest."}
{"assay": "NCI Yeast Anticancer Drug Screen. Data for the mgt1 strain (AID 153)", "settings": "S. cerevisiae mgt1 mutant growth inhibition; at 11.0 µM; stronger effect = higher value", "procedure,_shortened": "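Genetically defined yeast (mgt1) treated with compound; inhibition of growth expressed against vehicle-treated controls.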"}
{"compound": "COc1ccc2nc3cccc([N+](=O)[O-])c3c(NCCNCCN(C)C)c2c1", "growth inhibition": "20%"}
{"compound": "Cc1cccc(/C=N/NC(=S)NC2CCCCC2)n1", "growth inhibition": "19%"}
{"compound": "COC(=O)C(=O)c1c(-c2ccc(Cl)c(Cl)c2)[nH]c2[nH]n(-c3ccccc3)c(=O)c2c1=O", "growth inhibition": "44%"}
{"compound": "c1ccc([P+](CCN2Cc3ccccc3C2)(c2ccccc2)c2ccccc2)cc1", "growth inhibition": "28%"}
{"compound": "Cc1cc(C)c2[s+]snc2c1", "growth inhibition": "6%"}
{"compound": "CC(C)(Br)C(=O)/C=C/c1ccccc1", "growth inhibition": "4%"}
{"compound": "Cc1ccc(S(=O)(=O)NC(=O)C2C(=O)CC3(CCCCC3)CC2=O)cc1", "growth inhibition": "-13%"}
{"compound": "NC(=S)N1N=C2c3ccccc3CC[C@H]2[C@@H]1c1ccc(Cl)cc1", "growth inhibition": "0%"}
{"compound": "O=[N+]([O-])/C=C/c1cc2ccc3ccccc3c2[nH]1", "growth inhibition": "81% (active)"}
{"compound": "O=C1C(=C2CCCC2)CCC1CN1CCCCC1", "note": "(stereo unspecified)", "growth inhibition": "13%"}
{"compound": "OC(CC(O)(C(F)(F)F)C(F)(F)F)c1ccc(C(O)CC(O)(C(F)(F)F)C(F)(F)F)cc1", "note": "(stereo unspecified)", "growth inhibition": "91% (active)"}
{"compound": "COc1cc2c(cc1OC)[C@@H](Nc1ccc(C#N)cc1)C1COC(=O)[C@@H]1C2c1cc(OC)c(O)c(OC)c1", "note": "(stereo partly specified)", "growth inhibition": "12%"}
{"compound": "O=c1cccccc1[O-].O=c1cccccc1[O-].O=c1cccccc1[O-].[Eu+3]", "growth inhibition": "14%"}
{"compound": "O=C1c2ccccc2C(=O)c2sc(Nc3ccccc3Cl)nc21", "growth inhibition": "96% (active)"}
{"compound": "NC(CCCCCCCCCCCCC(N)C(=O)c1ccccc1)C(=O)c1ccccc1", "note": "(stereo unspecified)", "growth inhibition": "17%"}
{"compound": "CC1=C(C)C(=O)C2=C(OCCO2)C1=O", "growth inhibition": "-2%"}
